Results taken from PubChem BioAssay (NCI).
This is part of a sample that, as a whole, favours compounds with a hit. Of some 83,000 tested, about 20% had one in any assay.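 How to read the values: 0–100, growth inhibition (40 = 60% inhibited); 0, no net growth; -100 to 0, cell death (-40 = 40% of starting cells died; -100 = all dead).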 Unmarked numbers belong to inactive results. Activity calls are given as the source filed them. Rule for the calls: active = growth percent below 10; inactive = the rest.

Experiments:
Assay in all cases: NCI-60 one-dose screen, 48 h (100 = growth as untreated, 0 = no growth, -100 = all killed)
Details in all cases: 10 µM unless noted
SK-MEL-2 melanoma = system: SK-MEL-2 melanoma
EKVX NSCLC = system: EKVX NSCLC
SN12C renal = system: SN12C renal
UO-31 renal = system: UO-31 renal
TK-10 renal = system: TK-10 renal
ACHN renal = system: ACHN renal
CAKI-1 renal = system: CAKI-1 renal
A498 renal = system: A498 renal
CCRF-CEM leukemia = system: CCRF-CEM leukemia
MOLT-4 leukemia = system: MOLT-4 leukemia
SR leukemia = system: SR leukemia
RPMI-8226 leukemia = system: RPMI-8226 leukemia
OVCAR-8 ovarian = system: OVCAR-8 ovarian
OVCAR-5 ovarian = system: OVCAR-5 ovarian
OVCAR-4 ovarian = system: OVCAR-4 ovarian
SK-OV-3 ovarian = system: SK-OV-3 ovarian
IGROV1 ovarian = system: IGROV1 ovarian
HS 578T breast = system: HS 578T breast
NCI/ADR-RES ovarian = system: NCI/ADR-RES ovarian

SMILES	growth (SK-MEL-2 melanoma)	growth (EKVX NSCLC)	growth (SN12C renal)	growth (UO-31 renal)	growth (TK-10 renal)	growth (ACHN renal)	growth (CAKI-1 renal)	growth (A498 renal)	growth (CCRF-CEM leukemia)	growth (MOLT-4 leukemia)	growth (SR leukemia)	growth (RPMI-8226 leukemia)	growth (OVCAR-8 ovarian)	growth (OVCAR-5 ovarian)	growth (OVCAR-4 ovarian)	growth (SK-OV-3 ovarian)	growth (IGROV1 ovarian)	growth (HS 578T breast)	growth (NCI/ADR-RES ovarian)
COc1ccc2c(c1)c(/C=N/Nc1ccnc3cc(Cl)ccc13)cn2C	-80.8% (active)	-81.2% (active)	-81.5% (active)	-89.5% (active)	-79.9% (active)	-97.3% (active)	-92% (active)	-90% (active)	-29.2% (active)	-49.6% (active)	-22.6% (active)	-43% (active)	-66.8% (active)	-87.3% (active)	-76.7% (active)	-89.2% (active)	-82% (active)	-53.1% (active)	-71.1% (active)
COc1ccc(-c2c3c(cn2Cc2cccc(OC)c2)-c2oncc2CCC3)cc1	96.2%	97.6%	96.6%	81%	106%	102%	76.1%	96.8%	96.8%	98.6%	89.2%	93.6%	98.5%	108%	100%	98.3%	94.3%	101%	97%
CCCCc1nc2c(N)nc3ccccc3c2n1Cc1cccc(CN)c1	79.4%	77%	68.9%	70.5%	89.9%	65%	14.2%	16.3%	23.9%	33.9%	2.23% (active)	42.5%	63.9%	109%	53.6%	91.2%	62.8%	67.2%	93.5%
Cc1ccc(N2CCN(C3=C(Cl)C(=O)c4ncccc4C3=O)CC2)cc1	94.4%	97%	27.8%	32%	133%	1.41% (active)	44.3%	111%	5.41% (active)	13.9%	4.58% (active)	11.8%	67.9%	110%	48.3%	112%	58.6%	79.7%	55.8%
COc1ccc(/C=N/NC(=O)c2c(N)nn(C)c2Nc2ccccc2)cc1Oc1ccccc1	101%	88.1%	95.5%	71.7%	102%	95.8%	86.6%	98.6%	94.3%	90.4%	87.8%	82.1%	87.7%	92.4%	92.2%	112%	93.5%	93.6%	92.6%
C/C(=N/N)c1nnn(-c2ccc(Br)cc2)c1C	112%	99.5%	91%	79.7%	98.1%	101%	91.6%	93.3%	109%	93.6%	96%	105%	102%	93.2%	110%	109%	95.1%	102%	104%
O=C(COc1ccc(/C=C2\C(=O)Nc3cc(Cl)ccc32)cc1)Nc1ccc(Cl)cc1	95.6%	78.2%	78.9%	46.5%	127%	57.8%	55.4%	102%	48.9%	50.1%	54.8%	60.4%	63.4%	67.7%	66.5%	87.1%	73.3%	79.1%	66.8%
FC(F)(F)c1cc(Br)cc(-c2cc(-c3ccc4c(c3)OCCO4)[nH]n2)c1	77.4%	52.4%	44.7%	51.3%	121%	28.9%	33.3%	11.6%	14.9%	22.5%	20.8%	22.5%	19.7%	48.8%	75.6%	52.5%	20.8%	41.4%	9.71% (active)
CC1(C)CC[C@]23CC[C@]4(C)[C@H](CC[C@@H]5[C@@]6(C)CC[C@H](NCO)C(C)(C)[C@@H]6CC[C@]54C)[C@H]2[C@H]1OC3	97.2%	93.9%	43.3%	73.9%	122%	26.4%	29.3%	106%	36.5%	15%	3.69% (active)	19.3%	96.1%	60.4%	76.9%	105%	64.8%	90.7%	82.6%
C#CCOc1ccc(-c2csc(NC(=O)C=C)n2)cc1NS(=O)(=O)c1cccc2c(N(C)C)cccc12	69.4%	66.1%	31.2%	21.9%	63%	9.85% (active)	36.2%	79.8%	3.87% (active)	1.79% (active)	8.34% (active)	-9.93% (active)	23.2%	81.1%	63.2%	118%	32.3%	79.2%	27.5%
COc1ccc2[nH]cc(-c3nn4cc(-c5ccncc5)nc4s3)c2c1	101%	55.4%	83.5%	23.3%	109%	57.5%	56.9%	68.9%	37.9%	50.4%	61.5%	43.8%	52%	107%	71.1%	88.3%	41.4%	87.5%	48.9%
Cc1ccc(CSC2=C(Cl)CN(c3ccc(Cl)cc3)C2=O)cc1	104%	104%	104%	78.6%	115%	107%	94.5%	113%	106%	110%	74.1%	92.8%	105%	106%	107%	117%	115%	107%	103%
O=C(Nc1ccc(Cl)c(C(F)(F)F)c1)Nc1ccc2oc(=O)ccc2c1	71.2%	35.2%	31.9%	31.3%	70.4%	10.2%	36.1%	33%	25.5%	28.2%	45.6%	-1.56% (active)	43.4%	75.6%	43.3%	81%	30.7%	83.1%	19.6%
CC(=O)N(O)CCCCCNC(=O)CCC(=O)N(O)CCCCCNC(=O)CCC(=O)N(O)CCCCCN(CCCCCCCCCC[P+](c1ccccc1)(c1ccccc1)c1ccccc1)CCCCCCCCCC[P+](c1ccccc1)(c1ccccc1)c1ccccc1	-46.7% (active)	5.96% (active)	1.45% (active)	52.3%	26.5%	29.7%	29.3%	-3.27% (active)	5.87% (active)	8.41% (active)	1.64% (active)	-13.9% (active)	10.5%	16.2%	5.75% (active)	-10% (active)	-63.9% (active)	16.3%	73.5%
O=C1Nc2ccccc2/C1=C/c1ccc(OCC(=O)c2ccccc2)cc1	113%	100%	93.9%	69.5%	125%	96.6%	86.9%	104%	98.1%	97.8%	101%	95%	94.8%	102%	96.5%	102%	102%	93.9%	98.2%
Cc1cc(=O)[nH]c(O)c1C#N	116%	94.3%	102%	84.3%	107%	99.5%	90.6%	104%	99.6%	100%	99.3%	-72% (active)	102%	97.2%	98.3%	106%	103%	116%	106%
